Records with an inconclusive call do not appear. The source holds several records for some structures; these can differ, active in one and inactive in another. Calls of active or inactive are those of the source. Unless noted, calls come from the whole dose curve.
Experiments:
[1] = target: Acetylcholinesterase (Homo sapiens) (UniProt P22303); experiment: Acetylcholinesterase (AChE) small molecule antagonists: colormetric cell-based qHTS assay (AID 1347395); note: nearly all actives have a fitted effect of over 30% in size; note: potency is the fitted concentration of half-maximal effect; for activity, negative = inhibition: % is set by controls: 0 for no effect and ±100 for the full control effect
How it was run: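 AChE inhibition read colorimetrically via DTNB–thiocholine in SH-SY5Y cells. Compound 30 min, substrate 90 min, both 37 C.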

[2] = target: Acetylcholinesterase (Homo sapiens) (UniProt P22303); experiment: Acetylcholinesterase (AChE) small molecule antagonists: enzyme-based qHTS assay (AID 1347397); settings: Potency: AChE enzyme activity inhibition; outcome: AChE enzyme activity inhibition; note: nearly all actives have a fitted effect of over 55% in size; note: potency is the fitted concentration of half-maximal effect; for activity change, negative = inhibition: % is set by controls: 0 for no effect and ±100 for the full control effect
How it was run: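 Colorimetric DTNB read-out of thiocholine released from acetylthiocholine by recombinant human AChE (50 mU/mL as dispensed). Compounds were preincubated 30 min at RT before substrate/DTNB addition, with a 10 min RT reaction.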

[3] = target: Acetylcholinesterase (Homo sapiens) (UniProt P22303); experiment: Acetylcholinesterase (AChE) small molecule antagonists: fluorescence cell-based qHTS assay (AID 1347398); settings: Potency: AChE activity; outcome: AChE activity; note: nearly all actives have a fitted effect of over 50% in size; note: potency is the fitted concentration of half-maximal effect; for activity change, negative = inhibition: % is set by controls: 0 for no effect and ±100 for the full control effect
How it was run: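 SH-SY5Y, 2,000 cells/well, attached overnight; cmpd 30 min 37 C; acetylthiocholine/Thiolite Green cocktail 40 min RT; fluorescence Ex/Em 490/520 nm.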

[4] = target: Acetylcholinesterase (Homo sapiens) (UniProt P22303); experiment: Acetylcholinesterase (AChE) small molecule antagonists: enzyme-based qHTS assay with human liver microsomes (AID 1347399); settings: Potency: qHTS inhibition; outcome: qHTS inhibition; note: nearly all actives have a fitted effect of over 60% in size; for activity change, negative = inhibition: % is set by controls: 0 for no effect and ±100 for the full control effect
How it was run: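 Recombinant human AChE (50 mU/mL in the enzyme mix) and human liver microsomes (0.25 mg/mL final) were preincubated with compound and NADPH (0.25 mg/mL final) for 30 min at 37 C. Acetylthiocholine/DTNB was then added; thiocholine was read colorimetrically after 10 min at room temperature.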

[5] = target: Aromatase (Homo sapiens) (UniProt P11511); experiment: qHTS assay to identify aromatase inhibitors (AID 743083; active = well fitted inhibition curve with a large enough effect in the repeat runs; note: potency is the fitted concentration of half-maximal effect; nearly all actives have a fitted effect of over 55% in size)
Chain of Aromatase (Homo sapiens) (P11511 whole entry, looked up): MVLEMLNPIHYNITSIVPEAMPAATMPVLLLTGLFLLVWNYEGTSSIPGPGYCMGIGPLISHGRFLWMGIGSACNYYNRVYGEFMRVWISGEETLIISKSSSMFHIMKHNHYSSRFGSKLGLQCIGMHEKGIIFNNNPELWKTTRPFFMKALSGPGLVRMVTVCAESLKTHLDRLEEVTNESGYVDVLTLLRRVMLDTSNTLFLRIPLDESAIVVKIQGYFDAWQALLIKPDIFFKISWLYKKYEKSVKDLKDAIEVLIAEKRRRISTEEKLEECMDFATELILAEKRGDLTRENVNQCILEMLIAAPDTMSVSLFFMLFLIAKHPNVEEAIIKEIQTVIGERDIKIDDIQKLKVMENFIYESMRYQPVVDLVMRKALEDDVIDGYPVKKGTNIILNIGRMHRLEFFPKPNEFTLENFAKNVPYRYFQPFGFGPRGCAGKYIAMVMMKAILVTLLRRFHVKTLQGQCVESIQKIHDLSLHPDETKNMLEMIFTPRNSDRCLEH

Chain of Acetylcholinesterase (Homo sapiens) (P22303 whole entry, looked up): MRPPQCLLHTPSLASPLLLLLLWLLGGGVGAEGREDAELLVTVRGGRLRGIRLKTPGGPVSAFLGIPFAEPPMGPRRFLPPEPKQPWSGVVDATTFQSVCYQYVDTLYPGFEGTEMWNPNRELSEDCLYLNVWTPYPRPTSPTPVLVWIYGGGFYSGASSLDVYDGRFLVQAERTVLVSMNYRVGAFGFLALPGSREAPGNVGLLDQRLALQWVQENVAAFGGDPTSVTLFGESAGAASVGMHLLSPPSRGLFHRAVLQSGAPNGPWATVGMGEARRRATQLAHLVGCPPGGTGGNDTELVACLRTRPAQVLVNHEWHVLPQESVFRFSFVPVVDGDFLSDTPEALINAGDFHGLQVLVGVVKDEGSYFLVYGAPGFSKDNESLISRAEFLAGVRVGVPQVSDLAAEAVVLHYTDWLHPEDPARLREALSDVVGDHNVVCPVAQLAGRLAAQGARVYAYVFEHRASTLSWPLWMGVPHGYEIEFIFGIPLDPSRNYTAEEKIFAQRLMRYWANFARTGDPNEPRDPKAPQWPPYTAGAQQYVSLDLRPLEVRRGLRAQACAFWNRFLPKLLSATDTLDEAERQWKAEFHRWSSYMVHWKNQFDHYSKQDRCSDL

C/C(=C(\CCOP(=O)(O)O)SC(=O)c1ccccc1)N(C=O)Cc1cnc(C)nc1N
inactive: activity, negative = inhibition [1] -0.469% [at 10.5 µM] | activity change, negative = inhibition [2] 0.584% [at 10.5 µM] | activity change, negative = inhibition [3] 5.35% [at 10.5 µM] | activity change, negative = inhibition [4] -1.26% [at 10.5 µM]

CC(C)c1ccccc1N
inactive: Potency [1] | Potency [2] | Potency [3] | Potency [4]

NC(=O)c1cccc([N+](=O)[O-])c1
inactive: Potency [1] | Potency [2] | Potency [3] | Potency [4]

CCC(=O)Oc1ccc(/C(CC)=C(\CC)c2ccc(OC(=O)CC)cc2)cc1
inactive: Potency [1] | Potency [2] | Potency [3] | Potency [4]

COC(=O)NN
inactive: Potency [1] | Potency [2] | Potency [3] | Potency [4]

[Cl][Sc]([Cl])[Cl]
inactive: Potency [1] | Potency [2] | Potency [3] | Potency [4]

Clc1cc(Cl)nc(Cl)n1
inactive: Potency [1] | Potency [2] | Potency [3] | Potency [4]

CCc1cc(C(C)(C)C)c(O)c(C(C)(C)C)c1
inactive: Potency [1] | Potency [2] | Potency [3] | Potency [4]

O=C(Nc1ccc2c(c1)Cc1ccccc1-2)C(F)(F)F
inactive: Potency [1] | Potency [2] | Potency [3] | Potency [4]

Nc1ccc(-c2ccc(F)cc2)cc1
inactive: Potency [1] | Potency [2] | Potency [3] | Potency [4]

C=CCn1c(=O)n([C@@H]2O[C@H](CO)[C@@H](O)[C@H]2O)c2nc(N)[nH]c(=O)c21
inactive: Potency [1] | Potency [2] | Potency [3] | Potency [4]

C=CC(C)(CCC=C(C)C)OC(=O)c1ccccc1 (configuration not stated)
inactive: Potency [1] | Potency [2] | Potency [3] | Potency [4]

CCCCCSCCCCC
inactive: Potency [1] | Potency [2] | Potency [3] | Potency [4]

COCCCOc1cc(C[C@@H](C[C@H](N)[C@@H](O)C[C@H](C(=O)NCC(C)(C)C(N)=O)C(C)C)C(C)C)ccc1OC
inactive: Potency [1] | Potency [2] | Potency [3] | Potency [4]

CCOC(=O)C1OC1c1ccccc1 (configuration not stated)
inactive: Potency [1] | Potency [2] | Potency [3] | Potency [4]

Cc1c2ccccc2c(C)c2c1ccc1ccccc12
inactive: Potency [1] | Potency [2] | Potency [3] | Potency [4]

CC(=O)C1C(=O)C=C(C)OC1=O (configuration not stated)
inactive: Potency [1] | Potency [2] | Potency [3] | Potency [4]

O=C1c2ccccc2C(=O)N1SC1CCCCC1
inactive: Potency [4]
22.4 µM (active) and inactive: Potency [3]
39.9 µM (active) and inactive: Potency [1]
31.7 µM (active) and inactive: Potency [2]
active: Potency [5] 30.6 µM

Cc1nc2ccc(CN(C)c3ccc(C(=O)N[C@@H](CCC(=O)O)C(=O)O)s3)cc2c(=O)[nH]1
inactive: Potency [1] | Potency [2] | Potency [3] | Potency [4]

Cc1cc(C2CCCCC2)n(O)c(=O)c1
inactive: Potency [1] | Potency [2] | Potency [3] | Potency [4]

CC1=CC[C@H](CC=O)C1(C)C
inactive: Potency [1] | Potency [2] | Potency [3] | Potency [4]

Cc1ccc(C(=O)c2ccc(CC(=O)O)n2C)cc1
inactive: Potency [1] | Potency [2] | Potency [3] | Potency [4]

CC1=C(C/C=C(\C)CCC[C@H](C)CCC[C@H](C)CCCC(C)C)C(=O)c2ccccc2C1=O
inactive: Potency [1] | Potency [2] | Potency [3] | Potency [4]

CC(C)(Oc1ccc(C2CC2(Cl)Cl)cc1)C(=O)O (configuration not stated)
inactive: Potency [1] | Potency [2] | Potency [3] | Potency [4]

Cc1cccc(NC(=S)N(C)C)c1
inactive: Potency [1] | Potency [2] | Potency [3] | Potency [4]

CC1CCC2CC1C2(C)C (configuration not stated)
inactive: Potency [1] | Potency [2] | Potency [3] | Potency [4]

O=C=NCCCCCCN=C=O
inactive: Potency [1] | Potency [2] | Potency [3] | Potency [4]

CCCCCC/C=C/C=O
inactive: Potency [1] | Potency [2] | Potency [3] | Potency [4]

COC(=O)C1=C(C)NC(C)=C(C(=O)OCCc2ccc(N3CCN(C(c4ccccc4)c4ccccc4)CC3)cc2)C1c1cccc([N+](=O)[O-])c1 (configuration not stated)
inactive: Potency [1] | Potency [2] | Potency [3] | Potency [4]

Oc1cccc2[nH]ccc12
inactive: Potency [1] | Potency [2] | Potency [3] | Potency [4]

CCC1OCC(COc2ccc(Oc3ccccc3)cc2)O1 (configuration not stated)
inactive: Potency [1] | Potency [2] | Potency [3] | Potency [4]

CCCCC/C=C\C/C=C\CCCCCCCC(=O)OC
inactive: Potency [1] | Potency [2] | Potency [3] | Potency [4]

O=C(c1ccccc1O)c1ccccc1O
inactive: Potency [1] | Potency [2] | Potency [3] | Potency [4]

CC(C)Cc1ccc(C(C)C(=O)O)cc1 (configuration not stated)
inactive: Potency [1] | Potency [2] | Potency [3] | Potency [4]

Cc1ccc2ncccc2c1
inactive: Potency [1] | Potency [2] | Potency [3] | Potency [4]

OCc1ccccc1
39.4 µM (active) and inactive: Potency [1]
inactive: Potency [2] | Potency [3] | Potency [4]

CCc1cccc2c(CCO)c[nH]c12
inactive: Potency [1] | Potency [2] | Potency [3] | Potency [4]

CCCCCCc1ccc(O)cc1O
inactive: Potency [1] | Potency [2] | Potency [3] | Potency [4]

O=C(CN1CCNCC1)NC1CCCCC1
inactive: Potency [1] | Potency [2] | Potency [3] | Potency [4]

C=C/C=C/C=C/CCCCC
inactive: activity, negative = inhibition [1] 0.16% [at 23.6 µM] | activity change, negative = inhibition [2] 0.676% [at 23.6 µM] | activity change, negative = inhibition [3] -10.6% [at 23.8 µM] | activity change, negative = inhibition [4] -1.78% [at 23.6 µM]

CCN(CCN)c1cccc(C)c1
inactive: Potency [1] | Potency [2] | Potency [3] | Potency [4]

Nc1ccc(S(=O)(=O)Nc2cnc3ccccc3n2)cc1
inactive: Potency [1] | Potency [2] | Potency [3] | Potency [4]

O=c1oc2cc(O)ccc2c2oc3cc(O)ccc3c12
inactive: Potency [1] | Potency [2] | Potency [3] | Potency [4]

Nc1cccc2c1CN(C1CCC(=O)NC1=O)C2=O (configuration not stated)
inactive: Potency [1] | Potency [2] | Potency [3] | Potency [4]

C1COCCO1
inactive: Potency [1] | Potency [2] | Potency [3] | Potency [4]

Oc1ccc2c(c1)OC[C@@H](N1CCC(O)(c3ccc(F)cc3)CC1)[C@H]2O
inactive: Potency [1] | Potency [2] | Potency [3] | Potency [4]

CC1(C)[C@H]2CC[C@](C)(C2)[C@H]1O
inactive: Potency [1] | Potency [2] | Potency [3] | Potency [4]

CC(C)C(=O)OCc1cccc(OC(=O)[C@@H]2N3C(=O)[C@@H](NC(=O)Cc4ccccc4)[C@H]3SC2(C)C)c1
inactive: Potency [1] | Potency [2] | Potency [3] | Potency [4]

O=c1c(-c2ccc(O)cc2)coc2cc(O)cc(O)c12
inactive: Potency [1] | Potency [2] | Potency [3] | Potency [4]

C1CNCCN1
inactive: outcome [1] | outcome [2] | outcome [3] | outcome [4]

COc1ccc(-c2cc(C(F)F)nn2-c2ccc(S(N)(=O)=O)cc2)cc1F
inactive: Potency [1] | Potency [2] | Potency [3] | Potency [4]

Cn1cnc2c(F)c(Nc3ccc(Br)cc3Cl)c(C(=O)NOCCO)cc21
inactive: Potency [1] | Potency [2] | Potency [4]

CC(=O)N(CC(O)CN(C(C)=O)c1c(I)c(C(=O)NCC(O)CO)c(I)c(C(=O)NCC(O)CO)c1I)c1c(I)c(C(=O)NCC(O)CO)c(I)c(C(=O)NCC(O)CO)c1I (configuration not stated)
inactive: Potency [1] | Potency [2] | Potency [3] | Potency [4]

CSc1ccc(/C=C2/C(C)=C(CC(=O)O)c3cc(F)ccc32)cc1
inactive: Potency [1] | Potency [2] | Potency [3] | Potency [4]

CCCOC(=O)CCCCC(=O)OCCC
inactive: Potency [1] | Potency [2] | Potency [3] | Potency [4]

C=CCNC(N)=S
inactive: Potency [1] | Potency [2] | Potency [3] | Potency [4]

CC(C)C(=O)C(C)C
inactive: Potency [1] | Potency [2] | Potency [3] | Potency [4]

CCCCCN(CCCOC)C(=O)C(CCC(=O)O)NC(=O)c1ccc(Cl)c(Cl)c1 (configuration not stated)
inactive: Potency [1] | Potency [2] | Potency [4]

c1ccc2sc(SN3CCOCC3)nc2c1
inactive: Potency [1] | Potency [2] | Potency [4]

CN(C)c1ccc(C(=N)c2ccc(N(C)C)cc2)cc1
7.01 µM (active) and inactive: Potency [1]
inactive: Potency [2] | Potency [4]
